RmlC RmlD mix: mixture blocks RmlC and RmlD coupled enzyme activity; RmlC/RmlD coupled enzyme inhibition, 384-well mixture HTS; inhibition, % at 5.5 µM; actives 0.39% (n = 110,000); in the data active = inhibition above about 30%, passing the limit was not always enough
RT RNaseH block: blocks HIV-1 RNase H cleavage of RNA/DNA duplex. actives 1.9% (n = 65,000). P04585. inhibition, % at 10 µM. RT-RNase H RNA/DNA duplex cleavage, fluorescence; in the data active = inhibition above about 50%
RmlCD artifact: RmlC/RmlD fluorescence artifact, counter-screen; shares compounds with RmlC RmlD mix; RmlC/RmlD assay fluorescence artifact counter-screen; calls only; actives 96% (n = 360); call rule not given here;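 also: compound alone with no enzyme and no substrates present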
* marks the source's active call; other numbers are inactive results; i = inactive; ? = inconclusive; . = no result given; + = active, no number. The full list was thinned out, with hits kept by preference.

SMILES | RmlC RmlD mix | RT RNaseH block | RmlCD artifact
COc1ccc(-c2ccc(C#N)c(SCC(=O)Nc3sc4c(c3C#N)CCC4)n2)cc1 | -4 | . | .
CCN(CC)c1ccc2cc(-c3nc4ccccc4[nH]3)c(=O)oc2c1 | 30* | -66 | +
c1ccc(-n2ncc3c(N4CCN(CCOc5cccc6ccccc56)CC4)ncnc32)cc1 | 105 | . | .
CN(C)/C=N/C(=S)Nc1ccc(Br)cc1F | 12 | . | .
CC1(C)CC(=O)C(C(C2=C(O)CC(C)(C)CC2=O)c2cccc(O)c2)C(=O)C1 (stereo unspecified) | -10 | 2 | .
Cc1cccn2c(=O)c3cc(C(=O)NCc4cccnc4)c(=N)n(C(C)C)c3nc12 | 33* | -36 | +
CNC(=O)COC(=O)c1cc2c(C)nn(-c3ccc(F)cc3)c2s1 | 16 | . | .
O=C(CCCn1c(=O)[nH]c2ccsc2c1=O)N1CCN(c2ccccn2)CC1 | 70* | -5 | i
COc1ccc(C2C=C(c3ccccc3)Nc3nnnn32)cc1 (stereo unspecified) | 12 | -2 | .
CC1CC(C)CN(c2nc3c(c(=O)[nH]c(=O)n3C)n2CCSc2nc3ccccc3o2)C1 (stereo unspecified) | . | -3 | .
Cc1sc2nc(SCC(=O)N3CCOCC3)[nH]c(=O)c2c1C | 5 | -4 | .
COC(=O)CC(=O)CSc1nc2c(cc1C#N)CCCCC2 | 138* | 3 | +
Brc1ccc(-c2nc3ncccn3c2NC2CCCCC2)o1 | -4 | . | .
Cc1cc(/C=C(\C#N)C(=O)NCc2cccs2)c(C)n1-c1ccccc1F | 2 | . | .
CC(C)C(=O)N1CCC(CN=Cc2c(O)n(C3CCCCC3)c(=O)n(C3CCCCC3)c2=O)CC1 | -23 | -2 | .
Cc1cccn2c(=O)c3cc(C(=O)NC4CCCC4)c(=N)n(C4CCCC4)c3nc12 | 79* | -16 | +
O=C1C=C(c2ccc(F)nc2)CCC1 | 12 | . | .
Cc1sc2nc(SCC(=O)NCc3ccco3)n(C)c(=O)c2c1C | -2 | -7 | .
COCCN=C1Sc2nc3ccc(C)cc3cc2CN1Cc1ccco1 | 9 | . | .
Cc1ccccc1OCCCn1c(=O)sc2ccccc21 | -26 | . | .
Cc1[nH]c2ccccc2c1C(=O)Cn1c(=O)oc2ccccc21 | -128 | . | .
CN1CCc2c(sc3c2C(=O)NC(c2cccc(OC(=O)c4cccs4)c2)N3)C1 (stereo unspecified) | . | -33 | .
CCC(=O)Oc1ccc(-c2cnc3ccccc3n2)cc1 | -15 | . | .
COc1ccc(-c2cn3ccccc3n2)cc1OC | 40 | -8 | .
COc1ccccc1-c1coc2c(CN3CCN(CCO)CC3)c(O)ccc2c1=O | 40* | 1 | +
SMILES | RmlC RmlD mix | RT RNaseH block | RmlCD artifact
COCc1c(C(=O)N2CCN(c3ccc(C(F)(F)F)cn3)CC2)oc2ccccc12 | -23 | . | .
CC1=CC(c2ccccc2)n2nc(NS(=O)(=O)c3ccc(C)cc3)nc2N1 (stereo unspecified) | 54* | -6 | +
C/C=C\C(=O)Nc1cccc(C2=NOC3(C2)C[C@H](C(N)=O)N(C(=O)Cc2ccc([N+](=O)[O-])cc2)C3)c1 (stereo partly specified) | 9 | . | .
CCCc1nnc(NC(=O)CN2C(=O)c3ccccc3C2=O)s1 | -18 | . | .
CC(C)Sc1nc2c(c(=O)[nH]c(=O)n2C)n1Cc1ccc(Cl)cc1 | 4 | 27 | .
CCCCc1cc(=O)oc2c(CN3CCCC3)c(O)ccc12 | ? | 3 | .
O=C(CSc1nnc(CNc2ccc(F)cc2)o1)N1CCN(C(=O)c2ccco2)CC1 | -10 | -12 | .
COc1ccc(C(=O)N(Cc2ccco2)C(C(=O)NC2CCCC2)c2ccc(O)cc2)cc1OC (stereo unspecified) | -7 | -1 | .
O=C(Nc1cccc(-c2cn3cccnc3n2)c1)c1ccc(Br)o1 | 55* | -3 | +
Cc1ccc(C)c(NC(=O)CSc2nc3c(c(=O)n2C)SC(C)C3)c1 (stereo unspecified) | 7 | -19 | .
CC(C)OC(=O)c1cccnc1SCc1cc(=O)n2ccccc2n1 | 9 | -18 | .
COc1ccnc(CS(=O)c2nc3cc(OC(F)F)ccc3[nH]2)c1OC (stereo unspecified) | -12 | . | .
CC(=O)Oc1cc2oc(=O)c3c(c2cc1Cl)CCC3 | . | -12 | +
O=C(Oc1ccc2c3c(c(=O)oc2c1)CCC3)c1ccco1 | 187* | . | +
Cc1cc2oc(=O)cc(CN3CCC(C)CC3)c2c(C)c1Cl | 6 | -7 | .
Cc1cccc(-n2c(SCC(=O)N3CCCC3)nc3n[nH]c(C)c3c2=N)c1 | 3 | . | .
Cc1nn(-c2ccc(F)cc2)c2sc(C(=O)OC3CCOC3=O)cc12 (stereo unspecified) | 47* | -29 | +
CCOc1cc(NC(=O)c2ccco2)c(OCC)cc1NC(=O)c1cc(OC)c(OC)c(OC)c1 | + | -9 | +
CCCCn1nc2cc(C(=O)NCc3ccccc3)ccc2c1OCC | -6 | . | .
COc1ccc(-n2nnnc2SCC(=O)N2CCOCC2)cc1 | -6 | -2 | .
O=c1oc2c(CN3CCOCC3)c(O)c(Cl)cc2c2c1CCCC2 | 29 | -4 | .
CC1(C)CC[C@@]23CC[C@]4(C)[C@@](OC2=O)(C3C1)[C@H]1O[C@H]1C1[C@@]2(C)CC[C@H](O)C(C)(C)C2CC[C@]14C (stereo partly specified) | -10 | . | .
Cc1[nH]n(-c2ccccc2)c(=O)c1C=Nc1cnc2ccccc2c1 | 44* | . | +
CCCNC(=O)CC1C(=O)N(Cc2ccccc2)C(C)c2nc3ccccc3n21 (stereo unspecified) | 2 | . | .
COCCCn1c(=NC(=O)c2ccncc2)c(C#N)cc2c(=O)n3cccc(C)c3nc21 | 104* | -9 | +
SMILES | RmlC RmlD mix | RT RNaseH block | RmlCD artifact
C#CCOC(=O)Nc1ccc(=O)n(Cc2c(Cl)cccc2Cl)c1 | -1 | . | .
Cc1ccc2nc3c(cc(C#N)c(=O)n3-c3nccs3)c(=O)n2c1 | 107* | -12 | +
CCOC(=O)N1CCC(N2Cc3cccc(C(=O)NCc4ccccc4OC)c3C2=O)CC1 | -7 | -32 | .
O=C(NCC1CCCO1)c1onc(CSc2cccc3ccccc23)c1C(=O)O (stereo unspecified) | -6 | . | .
CC(=O)Oc1ccc2ccc(=O)oc2c1 | + | . | +
CNC(=O)c1ccc(-c2ccc(OC)cc2)s1 | 85* | . | +
CC(=O)Nc1c(NC(C)C)c2ccccc2oc1=O | 8 | . | .
Cc1nc(N)sc1-c1csc(Nc2ccccc2)n1 | 8 | -2 | .
Cc1ccc2c(c1)c1ncnc(N3CCOCC3)c1n2C | . | -21 | +
CCCCOCCCn1c(N)c(C(=O)OCCOC)c2nc3ccccc3nc21 | 57* | 5 | +
CCOC(=O)c1sc(NC(=O)CCN2C(=O)c3cccc([N+](=O)[O-])c3C2=O)c(C(=O)OCC)c1C | 6 | . | .
CC(Oc1ccc2oc(-c3ccccc3)c(C(=O)O)c2c1)C(=O)O (stereo unspecified) | 58* | -2 | +
CCCCCOc1ccccc1C(=O)NCCC(=O)O | -43 | . | .
CCOC(=O)c1[nH]c2ccc(OC)cc2c1NC(=O)C(C)N1CCC2(CC1)OCCO2 (stereo unspecified) | 27 | 3 | .
CC1=C(C#N)C(c2cccnc2)C2=C(CC(C)(C)CC2=O)N1 (stereo unspecified) | 59* | -4 | +
CCn1c(C)nc2cc(C(=O)N/N=C(\C)c3ccc(OC)cc3O)ccc21 | . | . | +
c1ccc2nc3c(nc2c1)c1ccccc1n3CCN1CCOCC1 | -1 | -29 | .

Assay outcomes as filed in PubChem.
